We go through 41 compounds from PubChem BioAssay AID651548 (Broad Institute, 2012).

A word on the inhibition: it is the change of the read-out against control, counted positive when it falls.

SMILES strings stand for the structures. Values joined by “and” are separate entries in the source; they are usually repeats but may differ in a detail not shown here. Equal values may be shown once. About 200 (0.35%) of roughly 57,000 compounds were called active.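 Rule for the calls: active = mean inhibition of replicates at least 50% and every single replicate also reaching 50%; inconclusive = mean inhibition at least 50% but some replicate falls below 50%; inactive = mean inhibition under 50%.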 Many of the other results were omitted from the sample, so actives are more common in it than they were.

The target of the assay is Histone-lysine N-methyltransferase EZH2 (Homo sapiens) (UniProt Q15910). Kind of assay: EZH2/PRC2 methyltransferase inhibitors, primary screen, biochemical, DELFIA time-resolved fluorescence, single point (AID 651548).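 Note: dimethyl H3K27 on biotinylated H3 21-44 peptide detected by antibody; plate controls were median neutral control wells for no effect and median positive control wells for full effect.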 Conditions: PRC2 H3K27 methylation, DELFIA TRF, 1 h; at 12.5 µM; active compounds read high.
Sequence of Histone-lysine N-methyltransferase EZH2 (Homo sapiens) (Q15910 whole entry, looked up): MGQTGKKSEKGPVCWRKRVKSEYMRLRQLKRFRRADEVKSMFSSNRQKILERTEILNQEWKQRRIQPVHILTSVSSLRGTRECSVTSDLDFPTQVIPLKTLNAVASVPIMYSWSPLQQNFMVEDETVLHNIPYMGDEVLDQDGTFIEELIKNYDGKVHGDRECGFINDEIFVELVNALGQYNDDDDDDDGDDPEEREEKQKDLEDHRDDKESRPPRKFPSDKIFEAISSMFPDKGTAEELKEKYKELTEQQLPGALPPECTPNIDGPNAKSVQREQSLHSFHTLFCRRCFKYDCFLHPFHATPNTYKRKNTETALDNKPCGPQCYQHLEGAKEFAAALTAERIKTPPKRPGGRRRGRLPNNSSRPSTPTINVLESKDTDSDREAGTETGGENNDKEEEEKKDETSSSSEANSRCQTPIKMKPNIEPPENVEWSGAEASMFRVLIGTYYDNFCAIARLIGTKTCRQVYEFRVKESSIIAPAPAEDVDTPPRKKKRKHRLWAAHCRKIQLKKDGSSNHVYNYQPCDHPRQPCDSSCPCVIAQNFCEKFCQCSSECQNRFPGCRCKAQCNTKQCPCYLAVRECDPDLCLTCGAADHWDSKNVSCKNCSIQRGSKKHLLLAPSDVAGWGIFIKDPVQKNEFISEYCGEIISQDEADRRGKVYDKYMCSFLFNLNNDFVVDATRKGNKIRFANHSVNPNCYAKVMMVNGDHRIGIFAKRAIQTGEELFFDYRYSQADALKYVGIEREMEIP
On to `CO[C@@H]1CN(C)C(=O)c2cc(NC(=O)NC3CCCCC3)ccc2OC[C@@H](C)N(C(C)=O)C[C@H]1C`, for which the inhibition was 0.307% (inactive). Regarding `CCCNC(=O)N(C)C[C@H]1Oc2cc(-c3ccncc3)ccc2S(=O)(=O)N([C@H](C)CO)C[C@@H]1C`, the inhibition is 2.1% (inactive). Turning to `C[C@H]1CN([C@@H](C)CO)C(=O)c2cc(Br)cnc2O[C@@H]1CN(C)S(=O)(=O)c1ccc(F)cc1`, the inhibition is 30.8% (inactive). Then `CCCN(C)C[C@H]1OCCCC[C@H](C)Oc2ccc(NS(=O)(=O)c3ccc(C)cc3)cc2C(=O)N([C@@H](C)CO)C[C@H]1C`, with -43.7% (inactive); and `COc1cccc(NC(=O)Nc2ccc3c(c2)C(=O)N(C)C[C@@H](OC)[C@H](C)CN(CC2CC2)[C@H](C)CO3)c1`, with -8.45% (inactive); and `CN(C)CC(=O)N[C@@H]1CC[C@@H](CCn2cc(C3CC3)nn2)O[C@H]1CO`, with -8.32% (inactive). For `O=C(Nc1ccccc1F)N[C@H]1C=C[C@H](CC(=O)N2CCCCC2)O[C@H]1CO`, the inhibition is 11.6% (inactive).

`CCCNC(=O)Nc1ccc2c(c1)OC[C@@H](C)N(CCC)C[C@H](C)[C@@H](OC)CN(C)C2=O`: the inhibition is 0.898% (inactive). Regarding `O=C(C[C@@H]1C[C@@H]2c3cc(NC(=O)c4ccc5c(c4)OCO5)ccc3O[C@@H]2[C@H](CO)O1)NCC1CC1`, the inhibition was 6.48% (inactive). On to `O=C(C[C@H]1C=C[C@H](NC(=O)Nc2ccc(C(F)(F)F)cc2)[C@@H](CO)O1)NCCN1CCCC1`, for which the inhibition was 11.8% (inactive). With `CCC(=O)Nc1ccc2c(c1)OC[C@H](C)N(CC1CCCCC1)C[C@@H](C)[C@H](OC)CN(C)C2=O`, the inhibition is -10.4% (inactive). Then `CO[C@@H]1CN(C)C(=O)c2ccc(NC(=O)Nc3c(C)noc3C)cc2OC[C@@H](C)NC[C@H]1C`, with 0.549% (inactive).

For the compound `CO[C@@H](CN(C)S(=O)(=O)c1ccc(C)cc1)[C@@H](C)CN([C@@H](C)CO)S(=O)(=O)c1cccc(Cl)c1`, the inhibition was 9.64% (inactive). Regarding `CNC[C@H]1OCCCC[C@H](C)Oc2ccc(NS(C)(=O)=O)cc2C(=O)N([C@@H](C)CO)C[C@H]1C`, the inhibition is 5.37% (inactive). As for `O=C(CCCCCCC(=O)Nc1ccccc1O)N/N=C/c1ccc(Oc2ccccc2)cc1`, the figure is 60.3% (active); as for `CN(C)CCCSc1ccccc1NC(=O)/C=C/c1ccccc1`, 7.12% (inactive) and -8.56% (inactive); as for `CN(C)CC(=O)Nc1ccc2c(c1)[C@H]1C[C@@H](CC(=O)NCc3ccccn3)O[C@@H](CO)[C@H]1O2`, -17% (inactive). For `CCCNC(=O)Nc1ccc2c(c1)OC[C@H](C)N(Cc1ccccc1)C[C@H](C)[C@H](OC)CN(C)C2=O`, the inhibition is -21.6% (inactive). Take `C[C@H]1CN([C@@H](C)CO)S(=O)(=O)c2ccc(-c3cccnc3)cc2O[C@H]1CN(C)C(=O)C1CCCCC1`: the inhibition was 0.754% (inactive). For the compound `C[C@@H]1CN([C@@H](C)CO)S(=O)(=O)c2ccc(-c3ccc(F)cc3)cc2O[C@H]1CN(C)C(=O)c1ccccc1F`, the inhibition is -11% (inactive).

As for `C[C@@H]1CN([C@H](C)CO)S(=O)(=O)c2ccc(C#CCC3CCCC3)cc2O[C@H]1CN(C)Cc1ccc(C(=O)O)cc1`, the inhibition was 58.1% (active). `C[C@@H](NC(=O)C[C@@H]1C[C@@H]2c3cc(NC(=O)c4cccnc4)ccc3O[C@@H]2[C@H](CO)O1)c1ccccc1`: the inhibition was 4.89% (inactive). As for `CCC(=O)N1C[C@@H](C)[C@@H](OC)CN(C)C(=O)c2ccc(NC(=O)c3ccccc3)cc2OC[C@H]1C`, the inhibition was 2.93% (inactive). Then `CCC(=O)N1C[C@@H](C)[C@H](OC)CN(C)C(=O)c2ccc(NC(=O)c3cc(C)on3)cc2OC[C@H]1C`, with 7.38% (inactive). Consider `COCC(=O)Nc1ccc2c(c1)OC[C@H](C)N(Cc1ccccc1OC)C[C@@H](C)[C@@H](OC)CN(C)C2=O`, for which the inhibition is -9.26% (inactive). As for `COCC(=O)N(C)C[C@@H]1Oc2ncc(-c3ccccc3OC)cc2C(=O)N([C@@H](C)CO)C[C@@H]1C`, the inhibition is 16.6% (inactive).

`COCC(=O)N(C)C[C@@H]1Oc2ncc(C#C[C@H](C)O)cc2C(=O)N([C@@H](C)CO)C[C@@H]1C`: the inhibition was -0.468% (inactive).

In the case of `CO[C@@H]1CN(C)C(=O)c2ccc(NC(=O)C3CCC3)cc2OC[C@H](C)N(C(=O)CN(C)C)C[C@H]1C`, the inhibition is 0.087% (inactive). As for `CO[C@@H]1CN(C)C(=O)c2cc(NC(=O)C3CCC3)ccc2OC[C@H](C)N(C(=O)CN(C)C)C[C@@H]1C`, the figure is -0.841% (inactive); as for `CO[C@H]1CN(C)C(=O)c2cc(NC(=O)Nc3ccccc3F)ccc2OC[C@@H](C)N(CCC(F)(F)F)C[C@@H]1C`, -15.8% (inactive).

In the case of `O=S(=O)(N[C@@H]1CC[C@@H](CCn2cc(-c3ccccn3)nn2)O[C@@H]1CO)c1cccc(Cl)c1`, the inhibition is 1.97% (inactive). As for `O=C(CN1CCOCC1)N[C@H]1CC[C@@H](CCNS(=O)(=O)c2ccccc2F)O[C@H]1CO`, the figure is 0.878% (inactive).

In the case of `CO[C@H]1CN(C)C(=O)c2cc(NC(=O)C3CCCC3)ccc2OC[C@@H](C)N(C(=O)CC2CC2)C[C@@H]1C`, the inhibition is 4.88% (inactive). As for `C[C@@H]1CN([C@@H](C)CO)S(=O)(=O)c2ccc(-c3ccc(C#N)cc3)cc2O[C@H]1CN(C)Cc1ccccn1`, the inhibition is 5.38% (inactive). Consider `C[C@@H]1CN([C@@H](C)CO)C(=O)Cc2cc(NC(=O)C3CCCCC3)ccc2O[C@H]1CN(C)C(=O)Nc1ccccc1`, for which the inhibition is 1.25% (inactive). In the case of `O=C(C[C@@H]1CC[C@@H](NC(=O)c2ccc3c(c2)OCO3)[C@H](CO)O1)NCc1ccc(Cl)cc1`, the inhibition is 11.8% (inactive).

With `CO[C@H]1CN(C)C(=O)c2ccc(NC(=O)C3CCCC3)cc2OC[C@@H](C)NC[C@@H]1C`, the inhibition is 7.43% (inactive).

For `C[C@H](NC(=O)C[C@@H]1C[C@@H]2c3cc(NC(=O)Nc4ccc(C(F)(F)F)cc4)ccc3O[C@@H]2[C@H](CO)O1)c1ccccc1`, the inhibition was -10.9% (inactive). Then `CO[C@@H]1CN(C)C(=O)c2cc(NC(=O)c3ccccc3)ccc2OC[C@@H](C)N(C(C)=O)C[C@@H]1C`, with 4.81% (inactive); and `CC(C)NC(=O)N[C@@H]1CC[C@H](CC(=O)NC2Cc3ccccc3C2)O[C@H]1CO`, with -19.2% (inactive); and `C[C@H](NC(=O)C[C@H]1C=C[C@@H](NC(=O)C2CCOCC2)[C@@H](CO)O1)c1ccccc1`, with 3.06% (inactive).
